The results in this text go back to PubChem BioAssay (NCI).

Holding throughout (experiment): NCI-60 one-dose screen, 48 h (100 = growth as untreated, 0 = no growth, -100 = all killed)
Conditions in all cases: 10 µM unless noted

Test [1] deals with HT29 colon.
The test system of test [2] is SNB-75 CNS.
The subject of test [3] is SNB-19 CNS.
The test system of test [4] is U251 CNS.
Test [5] has as its system PC-3 prostate.
Test [6] deals with SK-MEL-5 melanoma.
For test [7], the system named is LOX IMVI melanoma.
Test [8] relates to SK-MEL-28 melanoma.
For test [9], the system named is SK-MEL-2 melanoma.
Test [10] deals with UACC-62 melanoma.

About 83,000 compounds went through this panel and 20% of them were active in at least one assay; those are over-represented in the sample as a whole.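 Values shown are percent growth following 48 h exposure of cells in 96-well plates to a single concentration of compound; below 10 was considered active.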 Values without a mark were called inactive. Activity calls are given as the source filed them.

As for `O=C(/C(=C/c1cccc([N+](=O)[O-])c1)c1ccccc1)c1ccccc1`, the growth in test [1] is 52.7%; in test [2] it was 56.8%; in test [3] it was 77%; in test [4], 56.3%; in [5] it was 64%; in test [6], 41.5%. The figures for the growth in test [7] and in test [8] were 10.7% and 92.8%, respectively.

On to `COC(=O)[C@]1(CCSC)N[C@H](c2cn(-c3ccccc3)nc2C)[C@@H]2C(=O)N(c3ccc(C)cc3)C(=O)[C@@H]21`, for which the growth in test [1] was 99.7%; in test [2] it was 93.3%; in [3], 97.8%; in test [4], 95.7%; in test [5] it was 98.1%; in [6] it was 115%. The values for the growth in [7], in test [8] and in [9] were 97.9%, 109% and 101%, respectively.

For the compound `CC1(C)OC(=O)C(=Cc2ccccc2Br)C(=O)O1`, the growth in [1] is 103%; in [2], 81.8%; in test [3], 94.3%; in test [4], 96.8%; in [5] it was 92.5%; in test [6], 97.6%. Further, the growth in test [7] was 94.1%; in test [8] it was 115%; in test [9], 97.6%.

Turning to `COc1cc(C2NC(c3ccc(Cl)cc3)C(C)C(=NC(=O)c3cnccn3)C2C)cc(OC)c1OC` (configuration not stated), the growth was 67.8% in test [1]; 90.9% in test [2]; 86.7% in test [3]; 77.9% in test [4]; 88.8% in test [5]; 82.3% in test [6]. Further, the growth in test [10] was 101%; in test [8] it was 110%; in [9], 97.3%.

Consider `CC(C)[C@]12O[C@H]1[C@@H]1O[C@]13[C@]1(O[C@H]1C[C@H]1C4=C(CC[C@@]13C)C(=O)OC4)[C@@H]2OC(=O)CN(C)C`, for which the growth in [1] was 0.899% (active); in [2], -65.4% (active); in test [3] it was 23%; in test [4], 15.4%; in test [5], 19.6%; in test [6], -20.1% (active). Besides, the growth was -34.8% (active) in test [10], 1.04% (active) in [8] and -60% (active) in test [9].

In the case of `CC[C@]1(O)CC2CN(CCc3c([nH]c4ccccc34)[C@@](C(=O)OC)(c3cc4c(cc3OC)N(C)[C@H]3[C@@](O)(C(=O)OC)[C@H](OC(C)=O)[C@]5(CC)C=CCN6CC[C@]43[C@@H]65)C2)C1` (some centres not stated), the growth in [1] was 3.18% (active); in test [2], 5.29% (active); in [3], 43.8%; in test [4] it was 17.3%; in [5], 28.1%; in test [6] it was -61.3% (active). Moreover, the growth is 18.9% in test [7], 68.1% in [8] and 34.3% in test [9].

Regarding `Nc1ccc(S(=O)(=O)Nc2ncccn2)cc1`, the growth in test [1] is 105%; in [2], 102%; in [3], 105%; in test [4] it was 106%; in [5], 97.7%; in test [6] it was 108%. The growth in test [7] is 102%; in test [8] it was 118%; in [9], 106%.

Take `COc1ccc(/C=C(\C#N)c2ccccc2)cc1`: the growth in [1] is 85.5%; in test [2], 64.6%; in test [3], 80.8%; in [4] it was 81.4%; in [5] it was 83.3%; in test [6] it was 81%. Further, the values for the growth in test [7] and in test [8] were 89.7% and 90.6%, respectively.

For the compound `Cc1ccc(C(O)C2=CC(=O)c3ccccc3C2=O)cc1` (configuration not stated), the growth is 107% in test [1]; 92.3% in [2]; 102% in test [3]; 96% in test [4]; 89.4% in test [5]; 97.7% in test [6]. The growth in [10] is 90.5%; in test [8], 112%; in test [9], 116%.

`COc1cc(C2=NN(C(C)=O)C(c3ccc(OC(C)=O)cc3OC(C)=O)O2)c(OC(C)=O)c2ccccc12` (configuration not stated): the growth in [1] is 29.9%; in test [2], 50.4%; in [3], 36.7%; in test [4], 15.7%; in test [5], 42.9%; in [6] it was 7.09% (active). For the same compound, the growth in test [7] is 2.78% (active); in test [8], 23.7%.

`COc1ccc2c(c1)C(=O)/C(=C/c1ccc([N+](=O)[O-])s1)O2`: the growth in test [1] is -22.7% (active); in test [2], 12.2%; in [3], -5.72% (active); in test [4], -50.7% (active); in test [5], -15.7% (active); in test [6], -13.5% (active). For the same compound, the growth is -24.9% (active) in test [7] and -33.9% (active) in test [8].

On to `COc1cc(C2NC(c3ccc(Cl)cc3)C(C)/C(=N/NC(N)=S)C2C)cc(OC)c1OC` (configuration not stated), for which the growth is 64.7% in test [1]; 81% in test [2]; 78.2% in [3]; 73.4% in [4]; 73.8% in [5]; 79.4% in [6]. The results for the growth in test [10], in [8] and in [9] were 94%, 108% and 83.6%, respectively.

`Cc1cc(C(=O)O)c(C)cc1C(=O)O`: the growth in test [1] was 103%; in test [2], 97%; in test [3] it was 107%; in test [4], 109%; in test [5], 92.3%; in test [6], 99.9%. Moreover, the growth in [7] is 103%; in test [8], 108%; in test [9], 104%.

For the compound `COc1ccc(OC)c(/C=C/c2nc(=S)n(-c3ccc(Cl)cc3)[nH]2)c1`, the growth was 65.4% in [1]; 42.5% in test [2]; 51.2% in [3]; 53.3% in [4]; 58.6% in [5]; 32.5% in test [6]. Also, the growth in test [10] was 42.8%; in [8], 72.7%; in test [9], 71.2%.

`O=C(/C(=C/c1ccc([N+](=O)[O-])cc1)c1ccccc1)c1ccccc1`: the growth in test [1] is 44.1%; in [2], 70.6%; in test [3], 75.9%; in [4], 52.6%; in test [5], 59.1%; in test [6], 43.6%. In addition, the growth in test [7] is 5.01% (active); in test [8], 97.9%; in [9], 24.9%.

`Cc1cc2c(C#N)n3c(c2cc1C)C(=O)C(c1ccccc1)Oc1ccccc1-3` (configuration not stated): the growth was 18.5% in [1]; 15.6% in test [2]; 35.9% in test [3]; 18.3% in test [4]; 28.3% in test [5]; 22.7% in [6]. In addition, the growth in test [7] was 20%; in test [8], 85.1%; in test [9], 45.2%.

On to `COc1cc(/C=C/C(=O)Nc2ccc3c(c2)/C(=C\c2cccn2C)C(=O)N3)cc(OC)c1OC`, for which the growth is 53.9% in [1]; 9.39% (active) in test [2]; 65.3% in test [3]; 52.4% in test [4]; 59.9% in [5]; 18.2% in test [6]. Besides, the growth is 41.4% in test [7], 63.1% in test [8] and 25.1% in test [9].

For `N#Cc1c2ccccc2c2n1-c1ccccc1OC(c1ccccc1)C2=O` (configuration not stated), the growth in test [1] is 23.1%; in test [2], 24.2%; in test [3] it was 23.5%; in test [4], 17.9%; in test [5], 32.1%; in test [6], 10.6%. Further, the growth in test [7] is 9.92% (active); in test [8], 93.8%; in test [9] it was 59.9%.

With `Cc1cc(C)c(OC(=O)CSc2nc3ccccc3c(=O)n2CCc2ccccc2)cc1C`, the growth in test [1] was 99.5%; in test [2], 88.1%; in test [3], 103%; in test [4], 74.1%; in test [5] it was 66%; in [6], 108%. The growth in [10] was 77%; in test [8], 111%; in test [9] it was 112%.

For the compound `COc1ccc(/C(=C2\O[C@@H]([C@H](O)CO)[C@H]3OC(C)(C)O[C@@H]23)c2cc(OC)c(OC)c(OC)c2)cc1O`, the growth was 111% in test [1]; 55.9% in [2]; 76.8% in [3]; 90.6% in test [4]; 51.8% in test [5]; 74.3% in test [6]. Also, the values for the growth in [10] and in test [9] were 95.1% and 77.5%, respectively.

For `CO[C@H]1/C=C/O[C@@]2(C)Oc3c(C)c(O)c4c(O)c(c(/C=N/N5CCN(C)CC5)c(O)c4c3C2=O)NC(=O)/C(C)=C\C=C\C(C)[C@H](O)[C@@H](C)[C@@H](O)[C@@H](C)[C@@H](OC(C)=O)[C@@H]1C` (some centres not stated), the growth is 107% in test [1]; 88.7% in test [2]; 101% in test [3]; 96.9% in test [4]; 94% in test [5]; 90.6% in test [6]. Also, the growth in [7] is 93.8%; in test [8], 101%; in test [9], 113%.

Regarding `COc1ccc(COC(C)=O)cc1`, the growth in [1] was 113%; in [2], 114%; in [3], 114%; in [4], 107%; in [5], 95.3%; in test [6] it was 108%. Moreover, the growth in test [10] was 111%; in test [8] it was 113%; in test [9], 113%.

As for `CCOC(=O)/C(=C/c1ccccc1)C(=O)c1ccccc1`, the growth in test [1] was 84.1%; in [2] it was 49.6%; in test [3], 85.4%; in test [4] it was 68.1%; in test [5], 80.6%; in test [6], 66.5%. Further, the growth in test [7] was -26.9% (active); in test [8], 94.3%.

In the case of `CC(c1cc(Cl)ccc1O)c1cc(Cl)ccc1O`, the growth in [1] was 2.77% (active); in [2] it was 35.8%; in [3], 68.5%; in [4] it was 19.2%; in test [5] it was 25.9%; in test [6], 7.93% (active). For the same compound, the figures for the growth in test [7], in [8] and in test [9] were 30.1%, 33.5% and -16.8% (active), respectively.

For the compound `Cn1c(=O)c2c(nc(Br)n2CCC(=O)Nc2ccc(F)cc2)n(C)c1=O`, the growth is 96.3% in test [1]; 89.1% in test [2]; 103% in test [3]; 96.7% in test [4]; 95.9% in test [5]; 111% in [6]. Moreover, the growth in test [7] is 89.9%; in [8] it was 112%; in test [9] it was 100%.

`ClC1C2CC(c3ccccc32)C1Cl` (configuration not stated): the growth in test [1] was 100%; in test [2], 102%; in test [3], 104%; in test [4], 106%; in test [5], 104%; in [6], 113%. Further, the growth in test [10] was 101%; in test [8], 108%; in [9] it was 104%.

As to `N#Cc1cccc(/C=C(/C(=O)c2ccccc2)c2ccccc2)c1`, the growth in [1] is 70.1%; in test [2], 69.4%; in test [3] it was 83%; in test [4] it was 60.1%; in [5], 66.5%; in [6], 49.3%. In addition, the growth was 14.1% in [7], 100% in test [8] and 34.5% in test [9].
